The list is not random: actives were taken first. Their share in the collection is about 2.8%.
esBAF inh = inhibitors of esBAF chromatin remodeling in mouse ES cells | Bmi1-luciferase knock-in reporter, 24 h; 100% = twice the neutral-well signal | hit rate 2% among 350,000 | reporter increase, % at 12.5 µM | AID 602393; in the data active = activation above about 40%; inconclusive = no clear call, values can overlap the other calls;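 also: a rise in the Bmi1 reporter signal indicates esBAF inhibition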
MITF TRPM1 HTS = activators of MITF-driven TRPM1 promoter activity in SK-MEL-5 cells. activation, % at 12.5 µM. AID 588334. SK-MEL-5 TRPM1-promoter luciferase, 24 h; % of positive control, neutral wells = 0. hit rate 0.75% among 300,000;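 active = mean activation of at least 80% with every replicate also reaching 80%; inconclusive = mean reaches 80% but some replicate falls short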
FXN GAA850 act = frataxin GAA850 promoter activation; HEK293 lucGAA850 FXN promoter luciferase reporter, 24 h; percent of 10 µM SAHA response; activation, % at 6 µM; hit rate 0.56% among 360,000;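 active = activation above the average of all compounds screened plus 3 SD, cutoff fixed separately per campaign, cut at about 7.5% in these data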
Wnt bcat act = activates Wnt/beta-catenin signaling in a reporter cell assay; AID 743398; activation, % at 9.35 µM; activator, plate reader; hit rate 1.2% among 300,000; in the data active = activation above about 30%, passing the limit was not always enough; inconclusive = no clear call, values can overlap the other calls
GAA30 counter = GAA30 FXN promoter activation counter-screen; activation, % at 6 µM; shares compounds with FXN GAA850 act; hit rate 66% among 1,900; HEK293 lucGAA30 FXN promoter luciferase, 24 h; DMSO = 0%, 5 µM ipriflavone = 100%;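 active = mean activation above the mean of solvent-only control wells plus 3 SD, cut at about 22% in these data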;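 also: counterscreen of GAA850 promoter hits where activity marks nonselective or luminescence artifacts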
GAA850 confirm = confirmation of GAA850 frataxin (FXN) promoter activators. activation, % at 6 µM. hit rate 86% among 1,900. shares compounds with FXN GAA850 act. HEK293 lucGAA850 FXN promoter luciferase reporter, 24 h; 100% = activation by SAHA;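 active = mean activation above a set limit taken from the primary screen, cut at about 8% in these data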
Large screens that a line does not name were inactive (follow-up assays come after a bar, where shown).

CO[C@@H]1CN(C)C(=O)c2ccc(NC(=O)C3CC3)cc2OC[C@H](C)N(Cc2nccs2)C[C@@H]1C	none (no result: MITF TRPM1 HTS, FXN GAA850 act, Wnt bcat act)
O=C(NC(=S)NCCc1ccccc1)c1ccccc1F	none
CSC1=C(C#N)C(c2ccccc2C)C(C#N)=C(N)N1 (configuration not stated)	FXN GAA850 act 11 (no result: Wnt bcat act) | GAA30 counter 25 | GAA850 confirm 15
O=C(C[C@H]1C[C@H]2c3cc(NC(=O)CC4CC4)ccc3O[C@H]2[C@@H](CO)O1)NCc1ccncc1	none (no result: MITF TRPM1 HTS, FXN GAA850 act, Wnt bcat act)
CC1(C)Cc2c(c(N3CCOCC3)nc3sc(C#N)c(N)c23)CS1	FXN GAA850 act 8.3 (no result: esBAF inh, Wnt bcat act) | GAA30 counter inactive | GAA850 confirm 16
NS(=O)(=O)c1ccc(NC(=O)c2ccc(OCC3CCCO3)cc2)cc1 (configuration not stated)	none
C[C@@H]1CN([C@@H](C)CO)C(=O)c2cc(NS(=O)(=O)c3ccc(Cl)cc3)ccc2O[C@H]1CN(C)CC1CCCCC1	none (no result: MITF TRPM1 HTS, FXN GAA850 act, Wnt bcat act)
CCN(CC)CCn1c2ccccc2c2nc3ccc([N+](=O)[O-])cc3cc21	FXN GAA850 act 11 (no result: esBAF inh, MITF TRPM1 HTS) | GAA30 counter 24 | GAA850 confirm 28
CCOC(=O)c1sc(N/N=C/c2ccccc2)nc1C	FXN GAA850 act 7.6 (no result: esBAF inh, Wnt bcat act) | GAA30 counter 134.2 | GAA850 confirm 39.9
C[C@@H]1CN([C@H](C)CO)C(=O)c2cc(NC(=O)Nc3cccc4ccccc34)ccc2O[C@@H](C)CCCCO[C@@H]1CN(C)Cc1ccc2c(c1)OCO2	none (no result: MITF TRPM1 HTS, FXN GAA850 act, Wnt bcat act)
C[C@@H]1CN([C@H](C)CO)C(=O)c2cc(NS(=O)(=O)c3ccc(Cl)cc3)ccc2O[C@H]1CN(C)C(=O)Nc1cccc2ccccc12	none (no result: MITF TRPM1 HTS, FXN GAA850 act, Wnt bcat act)
Cc1c(C(=O)NCc2cccc(Cl)c2)sc(=O)n1Cc1cccc(F)c1	FXN GAA850 act 12 (no result: MITF TRPM1 HTS) | GAA30 counter inactive | GAA850 confirm inactive
CN1CCC[C@H]1CCNc1ccc2c(=O)c3ccccc3n(C)c2c1	esBAF inh 63.5, FXN GAA850 act 12.5 | GAA30 counter 46.0 | GAA850 confirm 69.4
O=C(Nc1ccc(CN2CCOCC2)cc1)c1ccc(F)cc1	none
Cc1ccc(NCc2ccco2)cc1C	none (no result: esBAF inh)
O=c1c2ccccc2nc(-c2ccco2)n1Cc1ccccc1	esBAF inh 51.7, MITF TRPM1 HTS 96.3, FXN GAA850 act 8.2 (no result: Wnt bcat act) | GAA30 counter 107.4 | GAA850 confirm 27.9
CCN(CC)S(=O)(=O)c1cc(NC(=O)CSCc2c(C)noc2C)ccc1C	FXN GAA850 act 8.4 | GAA30 counter inactive | GAA850 confirm 8.2
O=C1OC(/C(=C\Nc2cc(Cl)ccc2O)[N+](=O)[O-])c2ccccc21 (configuration not stated)	FXN GAA850 act 12 (no result: esBAF inh) | GAA30 counter 51 | GAA850 confirm inactive
Cc1ccc(Nc2nc(N)c([N+](=O)[O-])c(NCc3ccco3)n2)cc1	FXN GAA850 act 8.9 (no result: esBAF inh) | GAA30 counter 67.4 | GAA850 confirm 34.0
S=C(Nc1ccc2nsnc2c1)N1CCCC1	esBAF inh 80.5, FXN GAA850 act 8.3 | GAA30 counter 29.5 | GAA850 confirm 12.1
c1ccc(Cc2nc(-c3ccccn3)no2)cc1	none
O=C1CN(c2nc(-c3cccs3)nc3sc4c(c23)CCCC4)CCN1	FXN GAA850 act 9.3 (no result: esBAF inh) | GAA30 counter 49 | GAA850 confirm 23
COc1ccc(-c2csc(-c3cccs3)n2)c(OC)c1	none
O=C(Nc1cccc(Cl)c1)N[C@H]1CC[C@@H](CCNC(=O)C2CCCCC2)O[C@H]1CO	none (no result: MITF TRPM1 HTS, FXN GAA850 act, Wnt bcat act)
CC(=O)c1sc(Nc2cccc(C)c2)nc1C	FXN GAA850 act 7.8 (no result: esBAF inh) | GAA30 counter 101 | GAA850 confirm 31
COc1cc2ccccc2cc1C(=O)Nc1cc(C)ccn1	esBAF inh 55.4, FXN GAA850 act 8.4 | GAA30 counter 122.9 | GAA850 confirm 39.3
O=C(COc1ccccc1)Nc1ccccc1C(=O)NCc1ccco1	FXN GAA850 act 8.4 (no result: esBAF inh, MITF TRPM1 HTS) | GAA30 counter 41 | GAA850 confirm 16
CCCCOC(=O)Nc1nnc(CC)s1	FXN GAA850 act 7.7 (no result: Wnt bcat act) | GAA30 counter 51 | GAA850 confirm 27
COc1ccc(NC(=O)N(C)C[C@@H]2OCCCC[C@@H](C)Oc3ccc(NC(=O)CCC(F)(F)F)cc3C(=O)N([C@@H](C)CO)C[C@H]2C)cc1	none (no result: MITF TRPM1 HTS, FXN GAA850 act, Wnt bcat act)
Cc1nc2c(-c3ccc(F)cc3)cnn2c2c1CCC2	FXN GAA850 act 8.2, Wnt bcat act inconclusive (no result: esBAF inh) | GAA30 counter 90.4 | GAA850 confirm 29.2
O=C(C[C@H]1C[C@H]2c3cc(NC(=O)c4cccnc4)ccc3O[C@H]2[C@H](CO)O1)NCC(F)(F)F	none (no result: MITF TRPM1 HTS, FXN GAA850 act, Wnt bcat act)
C[C@@H]1CCCCO[C@@H](CN(C)C(=O)Cc2ccccc2)[C@@H](C)CN([C@H](C)CO)C(=O)c2cc(NC(=O)Nc3ccccc3)ccc2O1	none (no result: MITF TRPM1 HTS, FXN GAA850 act, Wnt bcat act)
Oc1ccc(-c2csc(-c3c[nH]c4ccccc34)n2)c(O)c1	FXN GAA850 act 8.1 (no result: esBAF inh, Wnt bcat act) | GAA30 counter 88.2 | GAA850 confirm 40.9
COc1ccc(C(=O)/C=C/C(=O)N(CC(=O)NC2CCCCC2)Cc2ccccc2)c(O)c1	FXN GAA850 act 7.6 (no result: esBAF inh) | GAA30 counter inactive | GAA850 confirm inactive
O=C(Nc1ccccc1)c1ccc(-c2ccc([N+](=O)[O-])cc2)o1	none
COc1cc(OC)cc(-n2nnnc2SCC(=O)Nc2nc3c(s2)CCCC3)c1	none (no result: esBAF inh, Wnt bcat act)
CC(=NNC(=S)N1CCCCC1)c1cccc(C)n1	none (no result: esBAF inh)
C=CCn1c(-c2csc(-c3ccc(OC)c(OC)c3)n2)n[nH]c1=S	FXN GAA850 act 7.6 (no result: esBAF inh) | GAA30 counter inactive | GAA850 confirm 11.1
C[C@H](CO)N1C[C@H](C)[C@@H](CN(C)C)Oc2cc(C#CC3CC3)ccc2S1(=O)=O	none (no result: MITF TRPM1 HTS, FXN GAA850 act, Wnt bcat act)
CCSc1nsc(NC(=O)Nc2ccc(F)cc2F)n1	none (no result: Wnt bcat act)
CC(=O)Nc1cccc(OCC(=O)Nc2sccc2C(N)=O)c1	FXN GAA850 act 9.8, Wnt bcat act inconclusive | GAA30 counter 109 | GAA850 confirm 36
N#C/C(=C\c1cccs1)C(=O)Nc1nccs1	esBAF inh 119, MITF TRPM1 HTS inconclusive, FXN GAA850 act 9.2, Wnt bcat act 56 | GAA30 counter 106 | GAA850 confirm 28
CCCc1cc(C(=O)Nc2cc(C)ccc2O)no1	esBAF inh 57.1, FXN GAA850 act 10.1 | GAA30 counter 90.9 | GAA850 confirm 42.8
O=C(Nc1ccc(CN2CCOCC2)cc1)c1ccc(Br)cc1	esBAF inh inconclusive (no result: MITF TRPM1 HTS)

Bioassay records as filed in PubChem.
